Reference: ChEMBL document CHEMBL3988442, “University of Dundee, Small-Polar-MMV Screening Library” (2021)
The campaign covered roughly 53,000 compounds. About 900 (1.7%) showed an effect of 50% or more. Shown is part of a subset that was picked to be rich in strong results.

system: Mycobacterium tuberculosis; assay: Cornell - Phenotypic assay to identify agents that inhibit growth of Mycobacterium tuberculosis; assay type: functional; set-up: scale not given: direction of the effect not stated beside the values; settings: 10 mM as filed; unlikely as a test dose

Going from `CCCN(CCc1ccccn1)C(=O)Cn1cc(C)cn1` to `Cc1ccc(NC(=O)Cn2cc(I)cn2)cc1`, the “Percent Effect” value falls from 6.805% to 2.116%.

Compared with `CC(C)C(=O)N1CCC(c2c(C(N)=O)sc3ccccc23)C1` (centres undefined), `CC(Oc1ccc2c(c1)OCO2)C(=O)N1CCC(c2ncc[nH]2)CC1` (centres undefined) is higher in “Percent Effect” value: -20.56% for the first, -2.052% for the second.

First: CO[C@@H]1CCN(Cc2nccs2)C[C@@H]1Cc1cccc(C)c1.O=C(O)C(F)(F)F
Second: CO[C@@H]1CCN(Cc2nccs2)C[C@@H]1Cc1ccccc1.O=C(O)C(F)(F)F
The “Percent Effect” value of the first is higher: 58.64% for the first, 17.77% for the second.

First: CO[C@H]1CCN(Cc2nccs2)C[C@@H]1Cc1ccccc1
Second: CC(OCC1CC1)C(=O)Nc1nccn1Cc1ccccc1 (centres undefined)
The “Percent Effect” value of the first is lower: 32.3% for the first, 51.13% for the second.

Compared with `NC(=O)c1ccc(NC(=O)Cn2cc(I)cn2)cc1`, `CC(C)c1ccc(NC(=O)Cn2cc(I)cn2)cc1` is higher in “Percent Effect” value: 12.21% for the first, 64.63% for the second.

Going from `CS(=O)(=O)CCSc1n[nH]c(-c2ccc3c(c2)CCC3)n1` to `CCCN(CCO)S(=O)(=O)c1ccc2[nH]c(=O)[nH]c2c1`, the “Percent Effect” value falls from 22.85% to 11.31%.

Compared with `O=C(CSC1CCCC1)N1CCN(c2ccc(-n3cncn3)nn2)CC1`, `O=C(CSC1CCCC1)N1CCN(C(=O)C2CC2c2ccccc2)CC1` (centres undefined) is higher in “Percent Effect” value: -7.169% for the first, 57.68% for the second.

Going from `O=C(CSC1CCCC1)N1CCN(C(=O)C2CC2c2cccs2)CC1` (centres undefined) to `O=C1CCC(c2nc(C3CCN(C(=O)Cc4cccs4)CC3)no2)N1` (centres undefined), the “Percent Effect” value rises from 19.24% to 57.39%.

First: CN(CCOc1ccccc1F)C1CCOC1=O (centres undefined)
Second: Cc1ccccc1OCCN1CCn2c(C)nnc2C1
The “Percent Effect” value of the first is lower: -18.35% for the first, -10.78% for the second.

Going from `CC(Cn1cncn1)NCc1csc2c1CCCC2` (centres undefined) to `CC(Cn1cccn1)NCc1csc2c1CCCC2` (centres undefined), the “Percent Effect” value falls from 6.492% to -0.7044%.

Compared with `CC(Cn1ccnc1)NCc1csc2c1CCCC2` (centres undefined), `O=C(Nc1cccnc1-n1cc(Br)cn1)C1CCCC1` is lower in “Percent Effect” value: 52.3% for the first, -1.816% for the second.

Compared with `O=C1NCC2(CCCN(C(=O)CCn3cnc4ccccc43)CC2)O1` (centres undefined), `CC(=O)N1CCC2(CCN(Cc3ccc(Cl)c(C(F)(F)F)c3)CC2)C1` is higher in “Percent Effect” value: -0.9742% for the first, 43.5% for the second.

Going from `COc1cccc(Cn2[nH]c(C)c3c(NC(=O)C(C)OC)nnc2-3)c1` (centres undefined) to `CCOCCOC(C)C(=O)Nc1nccn1Cc1ccccc1` (centres undefined), the “Percent Effect” value falls from 19.31% to 4.045%.

Compared with `COCC(C)NC(=O)CCSc1ccc(F)cc1` (centres undefined), `CCOC(=O)C(C)NC(=O)CCSc1ccc(F)cc1` (centres undefined) is higher in “Percent Effect” value: -22.42% for the first, 72.72% for the second.

Compared with `CCOC(=O)C(C)NC(=O)CCc1ccc(F)cc1` (centres undefined), `CC(=O)Nc1nc(C(=O)NC(C)c2ccncc2)cs1` (centres undefined) is lower in “Percent Effect” value: 12.11% for the first, -46.84% for the second.

Going from `CNC(=O)NC(=O)CN1CCN(c2ccc(C(=O)OC)cc2)CC1C` (centres undefined) to `CC(=O)N[C@@H]1CN(Cc2cccs2)C[C@H]1c1ccc(C)o1`, the “Percent Effect” value rises from -3.666% to 10.2%.

First: Cc1cs/c(=N\C(=O)c2c3c(nc4onc(C)c24)CCC3)[nH]1
Second: Cc1cs/c(=N/C(=O)c2csc(NCC(C)C)n2)[nH]1
The “Percent Effect” value of the first is lower: 37.19% for the first, 104.8% for the second.

Going from `CC(C)CNc1nc(C(=O)/N=c2\[nH]nc(C(C)(C)C)s2)cs1` to `Cc1[nH]/c(=N\C(=O)c2csc(NCC(C)C)n2)sc1C`, the “Percent Effect” value rises from 4.379% to 105.2%.

First: CC(=O)Nc1nc(C(=O)NC(C)c2cccnc2)cs1 (centres undefined)
Second: CC(OCC1CC1)C(=O)Nc1ccn(Cc2ccccc2)n1 (centres undefined)
The “Percent Effect” value of the first is lower: -20.46% for the first, -1.057% for the second.

First: CCCNC(=O)C(C)N1CCC(C(=O)Nc2cnn(CC)c2)CC1 (centres undefined)
Second: COCC(=O)N1CCCC(C(=O)N(C)CCn2ccnc2C)C1 (centres undefined)
The “Percent Effect” value of the first is higher: -1.052% for the first, -64.71% for the second.

Going from `Cc1cnc(N2CCCn3c(nnc3CN(C)C(C)C)C2)nc1.O=C(O)C(F)(F)F` to `Cn1nc(COc2cccnc2)c2c1CCN(CC1CC1)C2.O=C(O)C(F)(F)F.O=C(O)C(F)(F)F`, the “Percent Effect” value falls from 8.261% to -1.302%.

Going from `c1csc(N2CCN(c3ncnc4sccc34)CC2)n1` to `Cn1ccnc1CN1CCCC(Cc2ccnc3ccncc23)CC1.O=CO` (centres undefined), the “Percent Effect” value rises from 8.465% to 25.28%.

Compared with `CCn1c(CN(C)Cc2cnc(C)s2)nc2c(F)cccc21`, `Cc1nc([C@@H]2C[C@@H]3CCN(C(=O)Cc4cccc(F)c4)C[C@H]3O2)no1` is lower in “Percent Effect” value: 21.09% for the first, 16.61% for the second.

Compared with `Cc1nnc(C(C)N2CCc3[nH]c4ccccc4c3C2)o1` (centres undefined), `Cc1nnc(C(C)N2CCc3[nH]c4ccc(Cl)cc4c3C2)o1` (centres undefined) is higher in “Percent Effect” value: 28.26% for the first, 34.8% for the second.

First: Cc1noc(C(C)N2CCc3[nH]c4ccc(Cl)cc4c3C2)n1 (centres undefined)
Second: Cc1cc2nc(C(C)C)cc(N3CCC(N(C)C)C3)n2n1 (centres undefined)
The “Percent Effect” value of the first is higher: 63.72% for the first, 32.15% for the second.

First: CN(C)CCn1c2c(ccc1=O)CC(NC(=O)c1ccsc1)CC2.O=C(O)C(F)(F)F (centres undefined)
Second: Cc1cc(C[C@@H]2CCC[C@H]2NCc2ccccc2C(F)(F)F)on1.O=C(O)CC(O)(CC(=O)O)C(=O)O
The “Percent Effect” value of the first is lower: -27.73% for the first, 12.28% for the second.

Going from `CCN(CC1CCCO1)C(=O)Nc1ccc(F)cc1OC` (centres undefined) to `CCN(CC1CCCO1)C(=O)Nc1ccc(OC)c(C)c1` (centres undefined), the “Percent Effect” value rises from 2.654% to 29.95%.

Going from `CCN(CC1CCCO1)C(=O)Nc1cc(OC)c(OC)cc1C` (centres undefined) to `Cc1cc(C[C@@H]2CCC[C@H]2NCc2cc(C)c(O)c(C)c2)on1.O=C(O)CC(O)(CC(=O)O)C(=O)O`, the “Percent Effect” value rises from 69.91% to 77.55%.

First: Cc1ccc(C2CSCCN2C(=O)c2cccs2)o1 (centres undefined)
Second: Cc1nc([C@@H]2C[C@@H]3CCN(C(=O)Cc4cccs4)C[C@H]3O2)no1
The “Percent Effect” value of the first is lower: -1.514% for the first, 53.11% for the second.

Going from `CNC(=O)c1cnn2c(C3CCCN3)ccnc12` (centres undefined) to `Cc1nc([C@@H]2C[C@@H]3CCN(C(=O)Cc4ccsc4)C[C@H]3O2)no1`, the “Percent Effect” value rises from -26.66% to -0.3005%.

Going from `CCC(=O)N1CCCCC1c1nc(O)c2c(n1)CN(S(=O)(=O)CC)CC2` (centres undefined) to `O=C1CCC(c2nc(C3CCN(C(=O)C4CC4)CC3)no2)N1` (centres undefined), the “Percent Effect” value rises from 9.253% to 13.14%.

First: CC(=O)N1CCC(c2noc(C3CCC(=O)N3)n2)CC1 (centres undefined)
Second: Cc1cc(C[C@@H]2COC[C@H]2NCc2ccc(C)c(C)c2)on1.O=C(O)CC(O)(CC(=O)O)C(=O)O
The “Percent Effect” value of the first is higher: 5.586% for the first, -9.136% for the second.
